Records with an inconclusive call do not appear. The source made the active and inactive calls. Calls come from the whole dose curve; as a rule, active = well fitted curve in the direction sought with a large enough effect; inconclusive = small, poorly fitted or top-dose-only effect, or another doubt; inactive = no such curve, though single readings can be large; an effect the other way counts as inactive or inconclusive.
Columns and labels:
JEG-3 = assay: Primary qHTS to identify gynecologic anti-cancer compounds using libraries of approved drugs and bioactive compounds (AID 1345084); conditions: Gynecologic cancer cell panel viability, ATPlite luminescence, 48 h; series mostly up to 57.5 µM; note: nearly all actives have a fitted effect of over 55% in size; for activity change, negative = cytotoxicity: % is set by controls: 0 for no effect and ±100 for the full control effect
How it was run: (§1)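 Five-concentration response, 48 h; readout is ATP-driven luciferase luminescence.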

OV90 = assay: as above; conditions: Gynecologic cancer cell panel viability, ATPlite luminescence, 48 h; series mostly up to 57.5 µM
How it was run: as §1

Tov-21-G = assay: as above; conditions: Gynecologic cancer cell panel viability, ATPlite luminescence, 48 h; series mostly up to 57.5 µM
How it was run: as §1

Tov112D = assay: as above; conditions: Gynecologic cancer cell panel viability, ATPlite luminescence, 48 h; series mostly up to 57.5 µM
How it was run: as §1

SKOV3 = assay: as above; conditions: Gynecologic cancer cell panel viability, ATPlite luminescence, 48 h; series mostly up to 57.5 µM
How it was run: as §1

[1] = qHTS assay to identify inhibitors of the type 1 interferon - major histocompatibility complex class I in skeletal muscle: Counter screen cell viability and HiBit confirmation (AID 1347412); conditions: iHSKM muscle cells + IFN-b, HiBiT or CellTiter-Glo, 24 h; note: nearly all actives have a fitted effect of over 60% in size
How it was run: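 Luminescence read-out: Nano-Glo HiBiT lytic signal from C-terminally HiBiT-tagged HLA-B in CRISPR-edited human myoblasts, plus CellTiter Glo ATP as viability counter screen. IFN-beta 4.0 ng/ml; 24 hrs treatment at 37 C, 5% CO2.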

PA-1 = assay: Primary qHTS to identify gynecologic anti-cancer compounds using libraries of approved drugs and bioactive compounds (AID 1345084); conditions: Gynecologic cancer cell panel viability, ATPlite luminescence, 48 h; series mostly up to 57.5 µM; note: nearly all actives have a fitted effect of over 55% in size; for activity change, negative = cytotoxicity: % is set by controls: 0 for no effect and ±100 for the full control effect
How it was run: as §1
Potency is the fitted concentration of half-maximal effect.

O=C(CC1C(=O)Nc2ccccc21)OC[C@H]1O[C@@H](OCCc2ccc(O)cc2)[C@H](O)[C@@H](O)[C@@H]1O (some centres not stated)
inactive: Potency (JEG-3) | Potency (OV90) | Potency (Tov-21-G) | Potency (Tov112D)

CC(C)[N+]1(C)C2CCC1CC(OC(=O)C(CO)c1ccccc1)C2 (configuration not stated)
inactive: Potency (JEG-3) | Potency (OV90) | Potency (Tov-21-G) | Potency (Tov112D)

Cc1cc(N(C)C)ccc1-c1nc2ccc(-c3nc4ccc(N5CCN(C)CC5)cc4[nH]3)cc2[nH]1
inactive: Potency (JEG-3) | Potency (OV90) | Potency (Tov-21-G) | Potency (Tov112D)

Cc1nc(NC(=O)N2CCCC2C(N)=O)sc1-c1csc(C(C)(C)C)n1 (configuration not stated)
active: Potency (SKOV3) 3.16 µM
inactive: Potency (JEG-3) | Potency (OV90) | Potency (Tov-21-G) | Potency (Tov112D)

C=C(C)C(=O)OC1CC2(C)OC(=CC2=O)C(=C)CC2OC(=O)C(COC)C12 (configuration not stated)
inactive: Potency (JEG-3) | Potency (OV90) | Potency (Tov112D)

CCCCc1ccc(C(=O)Nc2cc(-c3ccc(Cl)cc3)nn2-c2ccc(Cl)cc2)cc1
inactive: Potency (JEG-3) | Potency (OV90) | Potency (Tov-21-G) | Potency (Tov112D)

CCN1CCN(Cc2ccc(Nc3ncc(F)c(-c4cc(F)c5nc(C)n(C(C)C)c5c4)n3)nc2)CC1
active: Potency ([1]; HiBiT) 8.83 µM | Potency ([1]; Viability) 22.2 µM
inactive: Potency (JEG-3) | Potency (OV90) | Potency (Tov112D)

C=CC(C)(C)c1[nH]c2cc3c(cc2c1CC1NC(=O)C2=CCCN2C1=O)C=CC(C)(C)O3 (configuration not stated)
inactive: Potency (JEG-3) | Potency (OV90) | Potency (SKOV3) | Potency (Tov-21-G) | Potency (Tov112D)

C/C=C/c1ccc2oc(-c3ccc(O)c(OC)c3)c(C)c2c1
active: Potency (OV90) 20 µM
inactive: Potency (JEG-3) | Potency (Tov-21-G) | Potency (Tov112D)

C=C1CCC2C(C)(C)C(O)CCC2(C)C1CCC(C)CCOC(C)=O (configuration not stated)
inactive: Potency (JEG-3) | Potency (OV90) | Potency (Tov-21-G) | Potency (Tov112D)

O=C(c1cccc(Cl)c1F)N1CCN(Cc2cccc(Nc3nccs3)n2)CC1
inactive: Potency (JEG-3) | Potency (OV90)
active: Potency (Tov112D) 0.891 µM

C=C(C)C(=O)O[C@H]1CC2=CC(C/C(C)=C\[C@H]3OC(=O)C(=C)[C@H]13)OC2=O (some centres not stated)
inactive: Potency (JEG-3) | Potency (OV90) | Potency (SKOV3) | Potency (Tov112D)

CNC(=O)c1ccccc1Nc1nc(Nc2ccc3c(c2OC)CCCC(N2CCN(CCO)CC2)C3)ncc1Cl (configuration not stated)
active: Potency (PA-1) 11.2 µM | Potency (SKOV3) 3.98 µM | Potency (Tov-21-G) 10 µM
inactive: Potency (JEG-3)

CC(=O)SCC(=O)c1ccc(NS(=O)(=O)c2ccc(OCCCN(C)C)cc2)nc1
active: Potency (JEG-3) 15.8 µM | Potency (PA-1) 2.82 µM | Potency (Tov-21-G) 11.2 µM

COC(C(=O)N1Cc2[nH]nc(NC(=O)c3ccc(N4CCN(C)CC4)cc3)c2C1)c1ccccc1 (configuration not stated)
inactive: Potency (JEG-3)
active: Potency (PA-1) 7.94 µM | Potency (SKOV3) 17.8 µM | Potency (Tov-21-G) 12.6 µM

CC(=O)O[C@@H]1[C@H](O)[C@@H](O[C@@H]2O[C@@H](C)[C@H](O[C@@H]3OC[C@@H](O)[C@H](O[C@@H]4OC[C@@H](O)[C@H](O)[C@H]4O)[C@H]3O)[C@@H](O[C@@H]3O[C@H](CO)[C@@H](O)[C@H](O)[C@H]3O)[C@H]2O)[C@H](OC(=O)[C@]23CCC(C)(C)C[C@H]2C2=CCC4[C@@]5(C)CC[C@H](O[C@@H]6O[C@H](C(=O)O)[C@@H](O)[C@H](O[C@@H]7OC[C@@H](O)[C@H](O)[C@H]7O)[C@H]6O[C@@H]6O[C@H](CO)[C@H](O)[C@H](O)[C@H]6O)[C@@](C)(C=O)C5CC[C@@]4(C)[C@]2(C)CC3)O[C@@H]1C (some centres not stated)
inactive: activity change, negative = cytotoxicity (JEG-3) -8.94% [at 6.55 µM] | activity change, negative = cytotoxicity (PA-1) -3.62% [at 6.55 µM] | activity change, negative = cytotoxicity (Tov-21-G) -5.86% [at 6.55 µM] | activity change, negative = cytotoxicity (Tov112D) 7.57% [at 6.55 µM]

CC[C@@H](N)CNc1ccnc(-c2cc(-c3cnn(C)c3)ccc2O)n1
active: Potency (JEG-3) 12.6 µM | Potency (PA-1) 7.94 µM | Potency (Tov-21-G) 8.91 µM | Potency (Tov112D) 10 µM

COc1cccc(-c2cc(NCc3ccc4c(c3)OCO4)nc(N)n2)c1
active: Potency (JEG-3) 1.41 µM | Potency (PA-1) 1 µM | Potency (Tov-21-G) 1 µM | Potency (Tov112D) 0.447 µM

CC(C)CNCc1ccc(-c2ccccc2S(=O)(=O)N2CCCC2)cc1
inactive: Potency (JEG-3) | Potency (PA-1) | Potency (SKOV3) | Potency (Tov-21-G) | Potency (Tov112D)

CO[C@H]1C[C@@H]2CC[C@@H](C)[C@@](O)(O2)C(=O)C(=O)N2CCCC[C@H]2C(=O)O[C@H]([C@H](C)C[C@@H]2CC[C@@H](OP(C)(C)=O)[C@H](OC)C2)CC(=O)[C@H](C)/C=C(\C)[C@@H](O)[C@@H](OC)C(=O)[C@H](C)C[C@H](C)/C=C/C=C/C=C/1C
inactive: Potency (JEG-3) | Potency (PA-1) | Potency (SKOV3) | Potency (Tov-21-G) | Potency (Tov112D)

CNC(=S)NS(=O)(=O)c1cc(CCNC(=O)c2cc(Cl)ccc2OC)ccc1OC
inactive: Potency (JEG-3) | Potency (PA-1) | Potency (SKOV3) | Potency (Tov-21-G) | Potency (Tov112D)

COc1cc(OC)cc(C(=O)Nc2ccc(Cl)c(-c3nc4ccc(N(C)C)cc4[nH]3)c2)c1
inactive: Potency (JEG-3) | Potency (PA-1) | Potency (SKOV3) | Potency (Tov-21-G) | Potency (Tov112D)

From PubChem BioAssay (NCATS)
